In all, about 81,000 sequences were measured (“one-hybrid fitness for binding NBS DNA”: median about -0.1, highest 2% from about 0.36 on). Many of the other results were omitted from the sample, so the highest values are more common in it than they were.
B1: Caulobacter ParB omega fusion; a variant is named by its letters at X, in order, B8GW30 (parent)
chain: MESVVVGEPGMSEGRRGLGRGLSALLGEVDAAPAQAPGEQLGGSREAPIEILQRNPDQPRRTFREEDLEDLSNSIREKGVLQPILVRPSPDTAGEYQIVAGERAWRAAQRAGLKTVPIMVRELDDLAVLEIGIIENVQRADLNVLEEALSYKVLMEKFERTQENIAQTIGKSXSHVANXMRLLXLPDEVQSYLVSGELTAXHARAIAAAADPVALAKQIIEGGLSVRETEALARKAPNLSAGKSKGGRPPRVKDTDTQALESDLSSVLGLDVSIDHRGSTGTLTITYATLEQLDDLCNRLTRGI

Variants of: B1
Assay: one-hybrid fitness for binding NBS DNA (the Noc-binding site; scaled: cognate 1, non-cognate 0); higher = stronger binding
Conditions: with NBS DNA site
How it was run: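 Fitness here means the log change in variant-to-wild-type read ratio between plasmids sequenced before and after selection. That scale was set so cognate equals 1 and non-cognate equals 0. The selection was a bacterial one-hybrid screen of Caulobacter ParB libraries, four specificity codons randomised, in E. coli USO carrying a HIS3 reporter with the site 19 bp from the promoter, grown 48 hours at 37°C on M9-minus-histidine with 0.1 mM IPTG and 5 mM 3-AT.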

Variant | one-hybrid fitness for binding NBS DNA
RCGT | 0.462
RIGT | 0.403
RAGT | 0.443
RSGT | 0.425
RIGQ | ≤ 0.2
RAGF | ≤ 0.2
CETT | ≤ 0.2
LWGM | ≤ 0.2
HAAD | ≤ 0.2
HAFN | ≤ 0.2
VLQG | ≤ 0.2
QPVT | 0.269
QKKT | 0.774
QCVT | 0.428
QKVG | ≤ 0.2
QKVT | 0.44
QGVT | ≤ 0.2
DKKT | ≤ 0.2
CKVS | ≤ 0.2
ENAK | ≤ 0.2
LWKN | ≤ 0.2
VVCT | ≤ 0.2
GSCC | ≤ 0.2

Variant | one-hybrid fitness for binding NBS DNA
HRFR | ≤ 0.2
RRNF | 0.281
RRNC | 0.343
RRDS | 0.58
RRNS | 0.678
RRDP | ≤ 0.2
RRDD | ≤ 0.2
ADSL | ≤ 0.2
MLMV | ≤ 0.2
CATV | ≤ 0.2
SVNP | ≤ 0.2
VMPY | ≤ 0.2
MHHD | ≤ 0.2
QRLD | ≤ 0.2
QCLH | ≤ 0.2
QRLS | 0.603
QRLH | 0.453
QRLP | ≤ 0.2
QRLN | 0.308
LGRE | ≤ 0.2
ACPI | ≤ 0.2
REGM | ≤ 0.2
TASA | ≤ 0.2

Variant | one-hybrid fitness for binding NBS DNA
RQNR | 0.559
RQSR | 0.474
RQWR | 0.244
RQRR | 0.717
RQSD | ≤ 0.2
RQSH | ≤ 0.2
RQQP | ≤ 0.2
RQND | ≤ 0.2
RQQD | ≤ 0.2
RQPR | ≤ 0.2
RQQS | 0.429
RQDR | ≤ 0.2
ARKV | ≤ 0.2
NQVL | ≤ 0.2
FWRE | ≤ 0.2
DFAH | ≤ 0.2
PFPI | ≤ 0.2
KFHC | ≤ 0.2
LPAH | ≤ 0.2
KTKA | ≤ 0.2
EELL | ≤ 0.2
PSMT | ≤ 0.2
RQGS | 0.408

Variant | one-hybrid fitness for binding NBS DNA
RQHD | ≤ 0.2
RQQK | ≤ 0.2
RQHH | ≤ 0.2
RQQG | ≤ 0.2
RQLR | 0.359
RQGN | ≤ 0.2
RQHR | 0.476
RQIR | ≤ 0.2
RQYR | 0.368
RQGP | ≤ 0.2
RQQT | 0.441
CNHR | ≤ 0.2
SRDF | ≤ 0.2
GICT | ≤ 0.2
HHHV | ≤ 0.2
ISLV | ≤ 0.2
PQPQ | ≤ 0.2
SHQT | ≤ 0.2
RQQH | ≤ 0.2
RQQN | ≤ 0.2
RQGD | ≤ 0.2
RQVR | 0.258
RQQR | 0.475

Variant | one-hybrid fitness for binding NBS DNA
RQGR | 0.447
RQGH | ≤ 0.2
RQKR | 0.752
RQFR | 0.262
RQAR | 0.427
RQKG | ≤ 0.2
RQAP | ≤ 0.2
IAMG | ≤ 0.2
HHPA | ≤ 0.2
HPHL | ≤ 0.2
TLMC | ≤ 0.2
PVFR | ≤ 0.2
FHGR | ≤ 0.2
QHHG | ≤ 0.2
RYFG | ≤ 0.2
RQCR | 0.394
RQYS | 0.322
RQRS | 0.6
RQCS | 0.278
RQHP | ≤ 0.2
RQHN | ≤ 0.2
RQCN | ≤ 0.2
RQHS | 0.468

Variant | one-hybrid fitness for binding NBS DNA
RQRN | 0.221
TYVN | ≤ 0.2
IGSF | ≤ 0.2
FTRC | ≤ 0.2
PRTW | ≤ 0.2
QTHD | ≤ 0.2
QTHN | 0.297
QTHY | 0.384
QTHH | 0.44
QTHS | 0.585
QSHY | 0.201
QTHF | ≤ 0.2
QTHP | ≤ 0.2
YMSF | ≤ 0.2
HSWC | ≤ 0.2
ATGK | ≤ 0.2
YNLW | ≤ 0.2
DVCT | ≤ 0.2
DEDT | ≤ 0.2
PSQV | ≤ 0.2
DYHC | ≤ 0.2
RKWK | ≤ 0.2
AQNL | ≤ 0.2

Variant | one-hybrid fitness for binding NBS DNA
RRHH | 0.525
RRHP | ≤ 0.2
RRHK | 0.267
RRHS | 0.681
RRHN | 0.331
RRHD | ≤ 0.2
VSMF | ≤ 0.2
PDIW | ≤ 0.2
QITA | ≤ 0.2
QRMA | 0.549
QRCA | 0.609
QCMA | 0.303
QSTA | 0.219
QHCA | ≤ 0.2
QRTA | 0.6
QSWA | ≤ 0.2
QACA | ≤ 0.2
QRWA | 0.432
QIWA | ≤ 0.2
QSMA | ≤ 0.2
